Shown are actives, neighbours in structure and some others; about 2.4% of the full set was active somewhere.
D2 PAM-1: potentiates the human D2 dopamine receptor allosterically | potentiation, % (test concentration not listed) | DiscoveRx D2 beta-arrestin cells, luminescence, 90 min; 100% = 57 uM dopamine signal | 360,000 tested, 0.23% active | AID 624464 | P14416; in the data active = potentiation above about 50%; inconclusive = mostly about 30% to 49%
Target sequence (P14416 whole entry, looked up): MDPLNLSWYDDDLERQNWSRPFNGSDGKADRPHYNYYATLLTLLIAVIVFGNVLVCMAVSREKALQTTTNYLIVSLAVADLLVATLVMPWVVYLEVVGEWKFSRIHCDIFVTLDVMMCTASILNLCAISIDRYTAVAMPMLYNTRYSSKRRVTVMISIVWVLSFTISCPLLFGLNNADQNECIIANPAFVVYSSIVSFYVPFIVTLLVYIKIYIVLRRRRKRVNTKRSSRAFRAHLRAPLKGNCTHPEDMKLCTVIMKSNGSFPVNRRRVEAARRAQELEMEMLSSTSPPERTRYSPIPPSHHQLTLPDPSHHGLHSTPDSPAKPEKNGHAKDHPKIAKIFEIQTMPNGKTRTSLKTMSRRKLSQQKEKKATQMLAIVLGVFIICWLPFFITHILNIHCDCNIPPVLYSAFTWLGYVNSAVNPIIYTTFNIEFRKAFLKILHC
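D2 cells co-treated with compound plus 50 nM dopamine (EC20) for 90 min at 37 deg C to detect potentiation. Beta-arrestin recruitment was read as enzyme-fragment luminescence after 1 h at ambient temperature. Full response was set by 57 uM dopamine.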
D2 ag-1: agonists of human D2 dopamine receptor. 340,000 tested, 0.53% active. AID 485358. activation, % at 2 µM. HEK293 T-REx D2 cells, calcium flux agonist mode;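 active = activation over 3 SD above normal in the single-dose calcium agonist read, cut at about 30% in these data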; also: 0% is about no effect
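Tetracycline-induced HEK293 Trex cells with D2 receptor force-coupled to calcium signaling, plated overnight at 30 C and loaded with no-wash calcium dye. Calcium flux read kinetically for 180 s after compound addition; responses flag agonists.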
D2 antag: antagonizes the human D2 dopamine receptor. P14416. inhibition, % at 10 µM. AID 485344. HEK293 TREx D2 cells, calcium flux, dopamine EC80. 340,000 tested, 2% active; in the data active = inhibition above about 30%; inactive = below that, where a call was filed; also: 0% is about no effect
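Calcium flux kinetic readout in an inducible HEK293 TREx D2 line plated overnight at 30 C. After 180 s compound exposure, an EC80 dopamine challenge follows with another 180 s kinetic read to detect antagonism.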
D2 ag-2: human D2 receptor agonism in beta-arrestin assay; DiscoveRx PathHunter D2 beta-arrestin, luminescence, 90 min; 100% = 57 uM dopamine signal; activation, % (concentration not given with the values); 360,000 tested, 0.084% active; AID 624465; in the data active = activation above about 40%; inconclusive = between about 15% and that limit
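Agonist mode: compounds alone added to overnight-plated D2 PathHunter cells for 90 min at 37 C, with 57 uM final dopamine (EC100) defining full response. Beta-arrestin recruitment detected by chemiluminescent reagent, read after 1 h at ambient temperature.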
D2 PAM-2: D2 dopamine receptor (human) potentiation; AID 485347; 340,000 tested, 0.34% active; HEK293 T-REx D2, calcium flux, EC20 dopamine potentiation; potentiation, % at 10 µM; P14416;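 active = potentiation over 3 SD above the plate norm, cut at about 30% in these data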; also: 0% is about no effect
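Potentiation of an EC20 dopamine calcium response is measured in a force-coupled, tetracycline-inducible Hek293 Trex D2 line. Compound-only kinetic reads over 180 s flag agonists before dopamine addition.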
* hit, by the source's call; ? = inconclusive; / = no result given; ! = a repeat was not active.

SMILES	D2 PAM-1	D2 ag-1	D2 antag	D2 ag-2	D2 PAM-2
Cc1noc(/C=C/N(C)C)c1S(=O)(=O)N1CCC(C(=O)NC(C)(C)C)CC1	0	-1	31*	0	-4
CN1CCN(c2nc(-c3cccs3)cc(C(F)(F)F)n2)CC1	-23	-1	32*	-1	-15
Cc1ccc(NC2=NCC(=O)N2c2ccc3c(c2)OCCO3)c(C)c1	-10	-1	9	-1	31*
CC(=O)c1ccc(S(=O)(=O)N2CCN(CCOc3ccc(Br)cc3)CC2)cc1	-3	1	-6	2	0
Cc1cc(F)ccc1Oc1cc(NN2CCCCC2)c([N+](=O)[O-])cc1[N+](=O)[O-]	-6	0	30*	0	1
CCOc1ccc2nc(Cl)c(C3CC(c4ccc(C)cc4)=NN3C(=O)CCC(=O)O)cc2c1 (configuration not stated)	/	/	/	/	-4
CC(C)(O)C#Cc1ccc(CN2CCN(C3CCCCC3)C(CCO)C2)cc1 (configuration not stated)	-2	0	6	2	0
O=C(Nc1nccs1)c1nc[nH]c1C(=O)N1CCc2ccccc2C1	-10	0	2	-7	4
COc1ccc(C(CNC(=O)c2cc3ccccc3o2)N2CCCCC2)cc1 (configuration not stated)	-21	0	67*	-2	-20
O=C1C2CCCCN2C(=O)N1CCN1CCN(c2ccc(F)cc2)CC1 (configuration not stated)	-5	/	/	-3	/
Cc1ccccc1OCC(=O)NCC(=O)N/N=C/c1cccc([N+](=O)[O-])c1	/	1	-8	/	-2
Cc1cccc(NC(=O)c2sc3nc(-c4cc5ccc(O)cc5oc4=O)[nH]c(=O)c3c2C)c1	/	0	/	/	/
CCOC(=O)CCCCCN1C(=O)c2cccc3cccc(c23)C1=O	1	-1	3	2	30*
CCc1cccc(C)c1NC(=O)CSc1nnc(N)s1	/	-1	/	/	3
CCCCOc1cccc(C2c3c(-c4cc(C)ccc4O)n[nH]c3C(=O)N2CCOC)c1 (configuration not stated)	/	/	/	/	9
COc1ccc(NC(=O)CN(C)C(=O)c2csc3c2CCCC3)cc1	-19	0	13	-6	-6
COc1ccc(C(=O)NNC(=O)COc2ccc(Cl)cc2C)cc1S(=O)(=O)N1CCOCC1	-12	0	33*	-2	-2
COc1ccc(C/C(C)=N/NC(=S)Nc2ccc(C(C)C)cc2)cc1	-14	0	36*	2	-1
Cc1ccc(SCC(=O)OCC(=O)N(C)CC(=O)Nc2ccccc2Cl)cc1C	6	2	33*	1	-1
COC(=O)C1=C(C)NC2=C(C1c1ccc(O)cc1)S(=O)(=O)c1ccccc12 (configuration not stated)	-13	0	-4	-5	-16
O=C(CSc1ncccn1)NCc1ccc(Cl)cc1	-2	0	36*	-3	-3
CCOc1cc(CN2CCN(CCOCCO)CC2)ccc1OC	-8	0	-5	-2	2
CC(C)(C)CC(=O)Nc1ccc(S(=O)(=O)N2CCCC2)cc1	-2	-1	-3	0	44*
CCN1CCN(c2cc3c(cc2F)c(=O)c(S(=O)(=O)c2cc(C)cc(C)c2)cn3CC)CC1	/	/	/	/	3
CCCCNC(=O)C1CCN(S(=O)(=O)c2c(C)noc2/C=C\c2ccc(OC)cc2)CC1	-5	-1	40*	-4	-18
SMILES	D2 PAM-1	D2 ag-1	D2 antag	D2 ag-2	D2 PAM-2
Cc1cc(C)c2oc(C(=O)Nc3nc4ccc(Cl)cc4s3)cc(=O)c2c1	/	1	/	/	-2
Cc1[nH]c(=S)[nH]c(=O)c1Cc1ccc(OCC(C)C)cc1	-3	-1	31*	-2	-5
CCOc1ccc(NS(=O)(=O)c2ccc(OCC(=O)N3CCCC3)cc2)cc1	3	0	51*	2	11
COC(=O)CNC(=O)CSc1nc2c(sc(=S)n2-c2ccccc2)c(=O)[nH]1	-5	1	44*	4	-15
Cc1ccc(/C=N/c2sc3c(c2C#N)CCC3)o1	-17	2	9	-2	8
COc1cccc(N(C(C)=O)c2nc(C)cc(C)c2C#N)c1	-2	1	36*	-1	/
CCOC(=O)c1c(C)oc2nc(C)nc(N3CCN(c4cccc(C(F)(F)F)c4)CC3)c12	/	0	/	/	1
CC(=O)Nc1ccc(S(=O)(=O)N2CCN(CC(=O)N3CCOCC3)CC2)cc1	-13	1	37*	-4	-3
CC(=O)c1cc2c(cc1N/C(=N/S(=O)(=O)c1ccc(F)cc1)c1ccccc1)OCO2	/	-1	/	/	3
COc1ccccc1Nc1nn2c(=O)c3ccc(C(=O)N4CCCC(C)C4)cc3nc2s1 (configuration not stated)	-11	-1	-42	-6	37*!
CC(C)(C)c1ccc(Oc2ccc(NC(=O)c3cccs3)cn2)cc1	1	9	-1	2	31*
CCc1ccc(CNC(=O)COc2cc(=O)n(CC)c3ccccc23)cc1	/	0	/	/	-7
COc1cccc(NC(=O)CN(c2cccc(OC)c2)S(C)(=O)=O)c1	1	1	38*	-4	-7
CCCCC(=O)N1CCN(c2ccc(OC)cc2[N+](=O)[O-])CC1	0	0	30*	0	9
CCOC(=O)c1cnn(CCOC(=O)c2ccc(F)cc2)c1NC(=O)c1ccc(F)cc1	3	0	-5	1	-1
O=C(Nc1ccon1)Nc1ccc(F)cc1F	-1	0	31*	-2	-3
CCCC(=O)C1=C(O)C(C(=O)OC)C(C)(C)CC1=NC(C)C (configuration not stated)	0	0	33*	0	5
CSc1ccc(/C=C/C(=O)OCC(=O)NC2CCCC2)cc1	-11	/	/	1	/
CCOc1cc(/C=N/NC(=O)c2nnn(-c3nonc3N)c2C)ccc1OCc1cccc(F)c1	-5	0	-7	-2	55*
COc1ccc2ccccc2c1/C=N/NC(=O)c1nnn(-c2nonc2N)c1CN(C)C	-7	-1	-3	1	13
CCN(CC)c1ccc(NC(=O)CCc2nc3cccnc3n2Cc2cccs2)c(C)c1	/	-1	/	/	-3
CC(=O)c1sc(NC(=O)c2cc(=O)c3ccccc3o2)nc1C	68*	0	4	3	3
CC(=O)Nc1nc(N)n(-c2ccccc2)n1	-1	0	8	-2	-13
CCC(=O)N1CCN=C1SCc1ccc(Cl)cc1	-9	0	5	-1	30*
CCC(CC)c1nn2c(=O)cc(COc3ccc(NC(=O)c4ccc(Cl)cc4)cc3)nc2s1	/	0	/	/	4
c1cc2c3c(cccc3c1)NC1(CCC3(CC1)Nc1cccc4cccc(c14)N3)N2	71*	4	-8	0	-4
COc1cccc(/C(O)=C2/C(=O)C(=O)N(c3ccccn3)C2c2ccc(OC)c(OC)c2)c1 (configuration not stated)	3	1	32*	0	-9
